Bioassay records from PubChem.
The full list was thinned out, with hits kept by preference.
IkB signaling – IkB pathway inhibition in ABC-DLBCL cells; ABC-DLBCL IkBa-CBG/CBR dual luciferase ratio, 4 h; response scale: scaled: untreated 0%, proteasome inhibitor 100%; Potency, µM (series often up to 57.1 µM); 0.04% of 110,000 active; active = well fitted curve in the direction sought with a large enough effect in the signal ratio, not every such curve was filed as active; inconclusive = small, poorly fitted or top-dose-only effect, or a change in a side signal; the % refers to the signal ratio;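 also: the direction sought is a rising ratio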
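Curves were fitted separately to fusion (green), unfused (red) and ratio luminescence, then classed by r2, magnitude and activity. Cells: OCI-Ly3, 4 h compound plus doxycycline at 37C; 10 uM MG-132 defined full response.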
Imprint erasure – induces erasure of genomic imprints in mouse ES cells | Potency, µM (top dose mostly 60.7 µM), most hits filed as activators | mouse ES Peg3-LacZ reporter, beta-gal luminescence, 40 h | 0.02% of 110,000 active
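Imprint erasure is scored as LacZ activity from the silenced maternal Peg3 allele in feeder-free female ES cells cultured 40 h with LIF. Luminescence is normalized to in-plate negative controls and fitted to the Hill equation.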
FLuc inh – inhibitors of firefly luciferase | P08659 | purified firefly luciferase, luminescence, 8 min | Potency, µM (series often up to 57.1 µM), actives largely listed as inhibitors | 2.2% of 72,000 active | AID 411; also: nearly all actives have a fitted effect of over 40% in size
Target sequence (P08659 whole entry, looked up): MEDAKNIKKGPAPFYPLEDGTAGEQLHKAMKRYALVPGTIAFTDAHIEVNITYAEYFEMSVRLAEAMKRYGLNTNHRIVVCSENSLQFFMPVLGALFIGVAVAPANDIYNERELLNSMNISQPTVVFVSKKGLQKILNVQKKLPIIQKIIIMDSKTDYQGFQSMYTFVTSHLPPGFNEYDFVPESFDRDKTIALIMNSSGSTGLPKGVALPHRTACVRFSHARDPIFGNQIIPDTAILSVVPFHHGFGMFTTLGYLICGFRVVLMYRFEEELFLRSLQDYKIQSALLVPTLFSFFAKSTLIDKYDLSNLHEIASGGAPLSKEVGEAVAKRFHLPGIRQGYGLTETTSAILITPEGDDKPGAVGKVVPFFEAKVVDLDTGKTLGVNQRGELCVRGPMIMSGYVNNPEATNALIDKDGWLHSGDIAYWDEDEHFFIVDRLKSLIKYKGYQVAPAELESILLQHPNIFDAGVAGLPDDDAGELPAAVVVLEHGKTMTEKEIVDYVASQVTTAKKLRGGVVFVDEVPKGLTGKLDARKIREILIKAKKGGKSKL
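Firefly luciferase (PKLight detection mix) with 10 uM ATP in pH 7.2 imidazole buffer (KCl, MgCl2, Tween 20, BSA). Compounds tested across a concentration series (qHTS). Luminescence read after 8 min at ambient temperature.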
p53ts 32C kill – kills p53ts cells at the permissive temperature | H1299-p53A138V at 32C, ATP luminescence viability, 24 h | Potency, µM (highest dose often 46.1 µM), usual class: cytotoxic | 0.93% of 130,000 active; also: nearly all actives have a fitted effect of over 55% in size
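Cells: H1299 p53ts (A138V), 600/well, pre-incubated 16–30 h at 37C. Cpd up to 46 uM, 24 h, 32C. Readout: ATPlite luminescence, 20 min RT. Normalization: DMSO vs tamoxifen 100 uM. AC50 by Hill equation.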
p53ts 39C kill – kills p53ts cells at the nonpermissive temperature. Potency, µM (series often up to 46.1 µM), most hits filed as cytotoxic. H1299-p53A138V viability at 39C, ATP luminescence, 24 h. AID 902. 1.5% of 130,000 active; also: nearly all actives have a fitted effect of over 55% in size
IMPase inh – cell-permeable inhibitors of inositol monophosphatase (IMPase); P97697; 120,000 tested, under 10 active; inhibition (IP1 accumulation), % at 46.1 µM; CHO-M1 cells, IP1 accumulation, HTRF TR-FRET ratio; AID 901; active = well fitted curve in the direction sought with a large enough effect in the signal ratio, not every such curve was filed as active; inconclusive = small, poorly fitted or top-dose-only effect, or a change in a side signal; inactive = no such curve, though single readings can be large or run the other way; the % refers to the signal ratio;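 also: cells stimulated with carbachol in lithium chloride buffer; higher means more IMPase inhibition seen as more IP1 and lower FRET ratio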
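Seeded CHO-M1 cells were dosed with compound at up to 46 uM, stimulated with carbachol for 30 min, then lysed in IP-One detection reagents. Higher IP1 lowers the TR-FRET signal.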
Hits are given with their value; - = inactive; ? = inconclusive; . = no result given; ! = not confirmed by another sample; [ ] = remark or other dose. Unless noted, calls follow the shape of the dose curve; as a rule, active = well fitted curve in the direction sought with a large enough effect; inconclusive = small, poorly fitted or top-dose-only effect, or another doubt; inactive = no such curve, though single readings can be large; an effect the other way counts as inactive or inconclusive.

SMILES	IkB signaling	Imprint erasure	FLuc inh	p53ts 32C kill	p53ts 39C kill	IMPase inh
CCOc1ccc2nc(NC(=O)CSc3nnc(-c4ccncc4)n3CC3CCCO3)sc2c1 (stereo unspecified)	-	-	2.5µM	?	-	-
CC1CCN(c2ccc(-c3cccc(NS(=O)(=O)c4ccc(F)cc4F)c3)nn2)CC1	?	-[10.9 µM]	.	16µM	13µM	.
O=C(Cn1c(=O)n(Cc2ccc(F)cc2)c(=O)c2sc3ccccc3c21)Nc1ccc(F)cc1F	?	-[10.9 µM]	.	-	-	.
C[C@H]1[C@H](C)CC[C@]2(C(=O)O)CC[C@]3(C)C(=CC[C@@H]4[C@]5(C)C[C@H](O)[C@@H](O)[C@@](C)(CO)[C@@H]5[C@H](O)C[C@@]43C)[C@H]12	-[11.4 µM]	.	-[11.4 µM]	-[9.22 µM]	-[9.22 µM]	.
Cc1ccccc1C(=O)Nc1ccc(Cl)cn1	?	-	?	-	-	-
Cc1ccc(C(=O)NC2CCCCC2)cc1	.	.	.	.	.	-
O=C(CSc1nnc2sc3ccccc3n12)c1ccco1	-	-	16µM	-	-	-
CCOC(=O)c1sc(Nc2nc3c(OC)cccc3s2)nc1C	-	-	15.8µM	-	-	-
COc1ccccc1-n1cc(C(=O)NCC(=O)N2CCN(c3ccccn3)CC2)c2ccccc2c1=O	-	-	6.31µM	?	?	.
CC1(C)OCC(CSC2=C(SCC3COC(C)(C)O3)C(=O)c3ncccc3C2=O)O1 (stereo unspecified)	.	-	.	?	?	.
O=C(Nc1cnn(Cc2ccc(F)cc2)c1)c1cc(-c2ccc(Br)cc2)on1	-	-	-	-	-	.
CS(=O)(=O)c1nc(-c2ccccc2)cc(C(F)(F)F)n1	?	-	-	6.31µM	?	-
Cc1ccccc1CCNC(=O)c1cc2ccccn2n1	?	-[10.9 µM]	.	?	10µM	.
CC(=O)c1sc(Nc2nc3ccc(F)cc3s2)nc1C	?	-	16µM	20µM	?	?
CCOC(=O)N/N=C1/C[C@@H](O)[C@@H](O)[C@@H]2[C@@H]3C(=O)N([C@@H](C)c4ccccc4)C(=O)[C@H]3CC[C@@H]12	.	.	-[11.4 µM]	-[9.22 µM]	-[9.22 µM]	.
O=C(Nc1ccc2c(c1)OCO2)C1CCCN1C(=O)OCc1ccccc1 (stereo unspecified)	-	-	-	-	-	-
CCOc1ccc(S(=O)(=O)Nc2cccc(-c3ccc(N4CCC(C)CC4)nn3)c2)cc1	-	-[10.9 µM]	.	10µM	10µM	.
COc1ccc(O)c(C(=O)CC(=O)c2ccccc2)c1	-	-	20µM	10µM	13µM	-
O=C(COc1ccc2ccc(=O)oc2c1)Nc1ccc2c(c1)OCCO2	-	-	12.6µM	-	-	-
Cc1ccc(-c2nc(CS(=O)CC(=O)N3CCN(c4cccc(Cl)c4)CC3)c(C)o2)cc1 (stereo unspecified)	-	-[10.9 µM]	.	-	13µM	.
Cc1ccc(NC(=O)c2c(C)oc3ccc(O)c(CN4CCCCC4)c23)cc1	?	-[10.9 µM]	.	-	-	.
COc1cccc(CCc2ccccc2OCC[C@@H]2C[C@@H](O)CN2C)c1	.	-	.	?	12.6µM	.
Cc1cc(C(=O)COC(=O)C2COc3ccccc3O2)c(C)n1CC1CCCO1 (stereo unspecified)	-	-	16µM	-	-	-
C[C@@]12CCC(=O)C=C1CC[C@@H]1[C@@H]2[C@H](O)C[C@]2(C)[C@@H]1CC[C@]2(O)C(=O)CO	0.079µM!	-	-	.	.	.
O=C(O)c1cc2c(cc1S(=O)(=O)O)[C@H]1[C@@H]([C@H]3[C@H]2[C@@]2(Cl)C(Cl)=C(Cl)[C@]3(Cl)C2(Cl)Cl)[C@]2(Cl)C(Cl)=C(Cl)[C@@]1(Cl)C2(Cl)Cl	-[11.4 µM]	.	-[11.4 µM]	-[9.22 µM]	-[9.22 µM]	.
SMILES	IkB signaling	Imprint erasure	FLuc inh	p53ts 32C kill	p53ts 39C kill	IMPase inh
C#CCCCO/N=C1/[C@H]2O[C@@H]2[C@@H](O)[C@H]2[C@H]1CCn1c(=O)n(C)c(=O)n12	.	.	-[11.4 µM]	-[9.22 µM]	-[9.22 µM]	.
Cc1c(C(=O)OC(C)CCN(C)C)oc2ccccc12 (stereo unspecified)	-	-	-	-	-	-
CC(C)Nc1nc2c(S(=O)(=O)c3cccc(Cl)c3)nnn2c2ccsc12	-	-[10.9 µM]	.	-	-	.
C[C@@]12C[C@H](O)[C@@H]3[C@H](CCC4=CC(=O)CC[C@]43C)[C@H]1CC[C@@H]2c1csc(-c2ccccc2)n1	-[11.4 µM]	.	-[11.4 µM]	-[9.22 µM]	-[9.22 µM]	.
CCc1nnc(NC(=O)c2nc(S(=O)(=O)Cc3ccc(C)cc3)ncc2Cl)s1	?	-[10.9 µM]	.	15.8µM	6.31µM	.
O=Nc1c(O)[nH]c2ccccc12.[Cu].[O-]/N=C1/C(=[OH+])Nc2ccccc21	.	-[10.9 µM]	.	.	.	.
CCCCCCCC[N+](CCCCCCCC)(CCCCCCCC)CCCCCCCC	?	-	.	?	16µM	.
CCCCCCCCC(=O)NCc1cc(OC)c(O)cc1I	?	-	-	-	32µM	-
N#Cc1cnc(Nc2nc3ccccc3o2)nc1-c1ccccc1	-	-	-	-	-	-
CCOc1ccc(CNC(=O)Cn2nc(C)c3nn(-c4ccc(Cl)cc4)c(C)c3c2=O)cc1OC	?	-[10.9 µM]	.	-	-	.
CCCCS(=O)(=O)/C=C\C1C2C=CC(C2)C1S(=O)(=O)CCCC (stereo unspecified)	-	-	-	-	-	-
CCCCOc1ccc(CNC(=O)Cc2ccc(NC(=O)N3CCCCc4ccccc43)cc2)cc1	?	-[10.9 µM]	.	-	-	.
Cc1cc(C)n(-c2ccc(C(=O)NCc3ccc4c(c3)OCO4)cc2)n1	-	-	-	-	-	-
COc1ccc(NC(=O)c2cc3nc(-c4ccc(C)c(C)c4)cc(C(F)(F)F)n3n2)cc1	-	-[10.9 µM]	.	-	10µM	-
Clc1cccc(N2CCN(c3c4c(nc5nncn35)CCC4)CC2)c1	?	-[10.9 µM]	.	-	-	.
O=C1c2ccccc2C(=O)c2c1ccc(N1C(=O)c3ccccc3C1=O)c2-c1c(N2C(=O)c3ccccc3C2=O)ccc2c1C(=O)c1ccccc1C2=O	-[11.4 µM]	.	-[11.4 µM]	.	.	.
Cc1cc(C)c2c(N)c(C(=O)Nc3ncc(C)s3)sc2n1	.	.	.	1µM	0.794µM	-
OC(COc1ccc(Cl)c2ccccc12)CN1CCN(c2ccccn2)CC1 (stereo unspecified)	?	-	-	?	16µM	-
COc1ccc(-c2nc(-c3ccc(NC(=O)c4ccc(Br)o4)cc3)no2)cc1OC	-	-	-	?	13µM	-
CCCCS(=O)(=O)c1nc(-c2ccc(Br)cc2)cc(-c2ccccc2)c1C#N	3.2µM	-[10.9 µM]	.	2µM	?	-
COc1cc2c(cc1NC(=O)COC(=O)Cn1cnc3ccccc31)oc1ccccc12	-	-	15.8µM	-	-	-
Cc1ccc(CNC(=O)c2nc(SCc3ccccc3C)ncc2Cl)cc1	?	-[10.9 µM]	.	-	-	.
O=c1oc2ccccc2cc1-c1nc2ccccc2o1	?	-	16µM	?	?	-
CCn1c(C(O)c2ccccc2)nc2ccccc21 (stereo unspecified)	-	-	-	-	-	-
CCCN1Cc2cccc(C(=O)Nc3cc(Cl)ccc3C)c2C1=O	-	-[10.9 µM]	.	-	-	.
COC(=O)c1c(C)oc2ccc(N(C(=O)Oc3ccccc3)S(=O)(=O)c3ccc(C(C)(C)C)cc3)cc12	?	-[10.9 µM]	.	-	-	-
O=C1C[C@@H](O)[C@@H](O)[C@H]2[C@@H]3C(=O)N(C[C@@H]4CCCO4)C(=O)[C@@H]3CC[C@H]12	.	.	-[11.4 µM]	-[9.22 µM]	-[9.22 µM]	.
CCOC(=O)c1[nH]c(C)c(C(=O)Nc2ccc3c(c2)OCCO3)c1C	-	-	-	-	-	-
OC(CN1CCNCC1)Cn1c2ccc(Br)cc2c2cc(Br)ccc21 (stereo unspecified)	.	-	.	?	12.6µM	.
O=C1c2ccccc2N(Cc2ccc(Cl)cc2)C2=NCCN12	.	.	.	-	-	.
